Laboratory results as given in PubChem BioAssay (NCI).
Compounds without any hit were thinned out: in the full panel of roughly 79,000, 15% have a hit. Values without a mark were called inactive. Active and inactive are the calls of the source. No stated cut-off is given here; in the data, active means growth inhibition above about 70%; inactive means the rest.

How the values were obtained:
[1] = NCI Yeast Anticancer Drug Screen. Data for the rad50 strain (AID 155);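 further: 0% = growth of vehicle-only cultures of the same strain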; settings: S. cerevisiae rad50 strain growth inhibition; at 50.0 µM; active compounds read high
Method in brief: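 Genetically altered yeast (DNA repair pathway); compound treatment; growth inhibition vs vehicle ctrl.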

[2] = NCI Yeast Anticancer Drug Screen. Data for the mec2-1 strain (AID 157); settings: S. cerevisiae mec2-1 strain, at 50.0 µM, active compounds read high
Method in brief: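 Test agents were screened against the mec2-1 yeast strain, with defined DNA repair or cell cycle alteration. Growth was scored as inhibition against vehicle-only controls.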

[3] = NCI Yeast Anticancer Drug Screen. Data for the sgs1 mgt1 strain (AID 161);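 further: 0% = growth of cultures given vehicle only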; settings: S. cerevisiae sgs1 mgt1 strain, at 50.0 µM, active compounds read high
Method in brief: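 Test agents were incubated with a DNA-repair-mutant yeast strain. Growth was then read and compared against vehicle-treated controls.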

[4] = NCI Yeast Anticancer Drug Screen. Data for the cln2 rad14 strain (AID 165);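 further: 0% = growth equal to vehicle treated cultures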; settings: S. cerevisiae cln2 rad14 strain, at 50.0 µM, active compounds read high
Method in brief: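 Growth of compound-exposed yeast (cln2 rad14 genotype) measured and expressed as inhibition relative to vehicle.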

[5] = NCI Yeast Anticancer Drug Screen. Data for the bub3 strain (AID 167); settings: S. cerevisiae bub3 mutant strain, at 50.0 µM, active compounds read high
Method in brief: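 Yeast carrying a defined mutation is treated with each compound, and growth is compared with that of vehicle-exposed cells to give inhibition.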

[6] = NCI Yeast Anticancer Drug Screen. Data for the mlh1 rad18 strain (AID 175); settings: S. cerevisiae mlh1 rad18 strain growth inhibition; at 50.0 µM; active compounds read high
Method in brief: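 In this whole-cell yeast screen, a strain with altered DNA damage repair is challenged with compound, and its growth is measured against matched vehicle-treated controls.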

| Compound | growth inhibition [1] | growth inhibition [2] | growth inhibition [3] | growth inhibition [4] | growth inhibition [5] | growth inhibition [6] |
| --- | --- | --- | --- | --- | --- | --- |
| CC(C)N(C(=O)/C=C/C(=O)N(C(C)C)C(C)C)C(C)C | 3.7% | 27.1% | -1.7% | -2.05% | 18.8% | -9.6% |
| CCNC(=S)Nc1ccc(Cl)cc1 | 27.2% | 40.4% | 39% | -6.1% | 53.4% | 35.8% |
| CC1CC(N2CSC(=S)N(C3CC(C)CC(C)(C)C3)C2)CC(C)(C)C1 (stereo unspecified) | -17.2% | -16.2% | -4.55% | 9.5% | 3.9% | -0.4% |
| CC(=O)Oc1ccc2c(-c3ccccc3)c(Oc3ccc(Cl)cc3)c(=O)oc2c1 | -4.2% | -5.05% | -3.7% | -16.1% | 3.3% | 4.35% |
| C=CCC1(/C(=C\CC)CCC)C(=O)NC(=O)N=C1N (stereo unspecified) | 8.45% | -0.3% | 10% | -36.8% | -11.2% | 8.3% |
| CCOC(=O)CC(=O)c1ccc(Cl)cc1 | 15.1% | 12.9% | 11.4% | 6.95% | -12.8% | -7.65% |
| O=C1c2ccc3ccccc3c2C(=O)c2ccc3ccccc3c21 | -20.6% | -4.5% | -3.65% | -30.2% | -12.3% | -16.8% |
| C[CH2][Ge]([CH2]C)[CH2]C.C[CH2][Ge]([CH2]C)[CH2]C.C[CH2][Ge]([CH2]C)[S][Ge]([CH2]C)[CH2]C | 25.1% | 29.5% | 52.7% | 40.4% | 35.9% | 6.75% |
| COc1cc(C=Nc2ccc(C(C)C)cc2)cc(OC)c1OC | 9.25% | 13.3% | 19.1% | 8.35% | -4.65% | 12.7% |
| CCOC(=O)C(C)(C)c1cn(C)c2ccccc12 | -7.05% | -9.9% | -2.7% | -4.8% | -6.55% | 7.4% |
| NC(CCCCC1CCCCC1)C(=O)O (stereo unspecified) | -5.75% | -29.4% | -18.1% | -37.4% | -28.4% | -2.95% |
| CC(=O)Nc1cc2c(cc1Cl)-c1ccc(Br)cc1C2 | 6.35% | -12.8% | -2.25% | -23.4% | 0.85% | -19.7% |
| CCC(CC)OC(=O)Nc1cccc2ccccc12 | -16.4% | -9.65% | -5.75% | -55% | 4.9% | -14.6% |
| CC1(C)C(=NN=C(N)N)C(C)(C)C1=NN=C(N)N | -3.35% | -6.95% | -15.8% | 29.3% | -18.5% | 14.7% |
| NC(=O)NC(=O)c1ccco1 | 52.7% | -1.55% | 28.9% | 17.1% | -1.3% | 16% |
| O=[N+]([O-])c1cccc(S/N=C/c2c(O)ccc3ccccc23)c1 | 98.5% (active) | 99.1% (active) | 99.2% (active) | 72.8% (active) | 98.5% (active) | 97.8% (active) |
| CC(=O)Nc1ccccc1OC(=O)c1ccccc1 | 4.4% | -4.4% | 2.6% | 11.9% | 1.8% | -2.5% |
| CC1=C(C)C(=O)C=CC1=O | 19.9% | 6.3% | 5.3% | -1% | 3.95% | 12% |
| CC1=C(C(=O)Nc2cc(F)c(F)cc2F)C(c2cccc([N+](=O)[O-])c2)C(C(=O)Nc2ccccc2C(F)(F)F)=C(C)N1 (stereo unspecified) | 20.4% | 21.8% | 8.4% | 2.15% | 9.75% | -2.65% |
| CN(N=O)C(N)=NC(=O)c1ccccc1 | 11.4% | 10% | 20.9% | -20.6% | -16.1% | -35.3% |
| OC1CCOc2ccccc21 (stereo unspecified) | -29.8% | 10.1% | -11.1% | 10.2% | -14.8% | -6.3% |

| Compound | growth inhibition [1] | growth inhibition [2] | growth inhibition [3] | growth inhibition [4] | growth inhibition [5] | growth inhibition [6] |
| --- | --- | --- | --- | --- | --- | --- |
| Oc1cccc(C=NCCN=Cc2cccc(O)c2O)c1O.[Fe] | -9.35% | -5.7% | 4.65% | -39.7% | 13.2% | 1.15% |
| CC(C)(O)c1ccccc1[S+]1OC(C)(C)c2ccccc21 (stereo unspecified) | 27.9% | 17.6% | 30.3% | 56.8% | 98.3% (active) | 35.8% |
| COC(=O)C1C(C)(C(=O)OC)N=NC1(c1ccccc1)c1ccccc1 (stereo unspecified) | 7.85% | -1.05% | -7.55% | 16% | 19.8% | -3.4% |
| CCOc1ccc(C(C)(CC)c2cc3c(cc2OC)OCO3)cc1 (stereo unspecified) | -18.9% | -14.3% | -23.3% | 3.55% | -20.1% | 3.85% |
| CCOC(=O)/C(=C\c1cc(OC)ccc1OC)P(=O)(OCC)OCC | 39.2% | 25.9% | 18.4% | 21.9% | 7.6% | 16.8% |
| N#CC(OC(=O)c1ccccc1)C(OC(=O)c1ccccc1)C(COC(=O)c1ccccc1)OC(=O)c1ccccc1 (stereo unspecified) | -38.9% | 6.3% | 9.95% | 20.5% | -10.5% | 26.6% |
| CCCC(=O)Oc1cccc(C)c1 | 15.7% | 4.75% | 0.1% | 14.6% | 0.1% | -17.8% |
| O=C(c1ccc(Br)cc1)C(C(c1ccccc1)N1CCOCC1)N1CCOCC1 (stereo unspecified) | 3.1% | -1.1% | -9.6% | -19.5% | -20.6% | 31.9% |
| COc1cc([N+](=O)[O-])c(C=O)c(C(=O)O)c1OC | 6.5% | -1.85% | -10.3% | 13.7% | 1.75% | 4.9% |
| CCN(CC)Cc1cc(N)cc(N=Nc2ccc3c(c2)c2ccccc2n3CC)c1O | 29.2% | 0% | 12.4% | 27.7% | -3.4% | 17.9% |
| CSc1nc(N)n2nc(C3CC3)cc2n1 | 5.5% | -10.8% | 16.1% | 21.4% | 15.9% | 3.4% |
| OC(CN(C1CCCCC1)C1CCCCC1)c1ccnc2c(Cl)cc(Cl)cc12 (stereo unspecified) | -21.8% | -1% | 7.3% | 0.6% | -6.3% | 18.4% |
| CS(=O)(=O)c1cc(=O)[nH]c(=O)[nH]1 | 0.55% | 1.45% | 18.2% | 25.6% | -0.9% | 7.45% |
| CCCNC1=C(C(=O)OCC)C(=O)CO1 | -12.4% | -20.7% | 3.55% | 15.6% | -2.4% | 0.1% |
| C[C@@H](CC(=O)O)OC1OC(COC(=O)C(C)(C)C)C(OC(=O)C(C)(C)C)C(OC(=O)C(C)(C)C)C1OC(=O)C(C)(C)C (stereo partly specified) | 4.25% | -45.1% | -17.7% | 7% | -15.5% | 85.8% (active) |
| CN(C)c1ccc(NC2COc3ccccc3C2=O)cc1 (stereo unspecified) | -13.1% | 3.9% | 17.4% | -17.2% | 67% | -6.6% |
| COC(=O)CC(NC(=O)C(Cc1ccccc1)NC(=O)OCc1ccccc1)C(=O)O (stereo unspecified) | 31.5% | 9.15% | 18.2% | 11.7% | 2.1% | 23.1% |
| CS(=O)(=O)ON1C(=O)c2ccccc2C1=O | 9.9% | -52% | -3.9% | 6.5% | -2.6% | -9.55% |
| CCN(CC)C(=O)c1ccc(O)c(OC)c1 | 17.7% | 17% | 7.3% | 7.65% | -7.3% | -4.3% |
| CN(C)CCCSc1n[nH]c(=O)[nH]c1=O | 6.4% | 2.5% | -11.3% | -19.7% | 1.6% | -10.1% |
